Out of some 5,500 compounds screened, about 2,000 (36%) were called active. Another 18% or so got no clear call; they are omitted. No stated cut-off is given here; in the data, active means normalized growth mostly below about 0.91 (no sharp cut-off); inconclusive means no clear call, values can overlap the other calls; inactive means mostly above about 0.92. This is one part of the list.
Assay: chemical genetic growth profiling, strain panel (AID 1159580);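 further: tested at 20 µM; growth read once vehicle control cultures reached saturation at 30 °C; 1 = growth at the plate median or of vehicle wells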
Conditions: growth OD

Measured: normalized growth

CC(=O)O[C@H]1C[C@@H](OC(C)=O)C(C)(C)C2CC(=O)[C@]3(C)C(CC[C@@]4(C)[C@H](c5ccoc5)OC(=O)[C@H]5O[C@]543)[C@]21C (some centres not stated)
inactive: S. cerevisiae deletion strains, locus YJR075W, strain HOC1, stronger effect = lower value 1.01 | S. cerevisiae deletion strains, locus YKL009W, strain mrt4, stronger effect = lower value 0.974 | S. cerevisiae deletion strains, locus YKL068W, stronger effect = lower value 1.01 | S. cerevisiae deletion strains, locus YKL085W, strain MDH1 (second series), stronger effect = lower value 1.01 | S. cerevisiae deletion strains, locus YKL085W, strain MDH1, stronger effect = lower value 1.01 | S. cerevisiae deletion strains, locus YKL160W, strain elf1, stronger effect = lower value 0.998 | S. cerevisiae deletion strains, locus YKL190W, strain CNB1, stronger effect = lower value 0.998 | S. cerevisiae deletion strains, locus YKR001C, strain vps1, stronger effect = lower value 1.03 | S. cerevisiae deletion strains, locus YKR026C, strain gcn3, stronger effect = lower value 0.993 | S. cerevisiae deletion strains, locus YKR091W, strain srl3, stronger effect = lower value 0.991 | S. cerevisiae deletion strains, locus YLL001W, strain dnm1, stronger effect = lower value 0.99 | S. cerevisiae deletion strains, locus YLL026W, stronger effect = lower value 0.996 | S. cerevisiae deletion strains, locus YLL041C, strain sdh2, stronger effect = lower value 0.982 | S. cerevisiae deletion strains, locus YLR027C, strain aat2, stronger effect = lower value 0.988 | S. cerevisiae deletion strains, locus YLR039C, strain RIC1, stronger effect = lower value 1 | S. cerevisiae deletion strains, locus YLR058C, strain SHM2, stronger effect = lower value 1.01 | S. cerevisiae deletion strains, locus YLR102C, strain apc9, stronger effect = lower value 1 | S. cerevisiae deletion strains, locus YLR113W, strain HOG1, stronger effect = lower value 1.01 | S. cerevisiae deletion strains, locus YLR221C, strain rsa3, stronger effect = lower value 1 | S. cerevisiae deletion strains, locus YLR258W, strain gsy2, stronger effect = lower value 1 | S. cerevisiae deletion strains, locus YLR262C, strain YPT6 (second series), stronger effect = lower value 0.982 | S. cerevisiae deletion strains, locus YLR262C, strain YPT6, stronger effect = lower value 1.07 | S. cerevisiae deletion strains, locus YLR268W, strain sec22, stronger effect = lower value 0.998 | S. cerevisiae deletion strains, locus YLR320W, strain mms22, stronger effect = lower value 1.01 | S. cerevisiae deletion strains, locus YLR342W, strain FKS1 (second series), stronger effect = lower value 1.01 | S. cerevisiae deletion strains, locus YLR342W, strain FKS1, stronger effect = lower value 0.994 | S. cerevisiae deletion strains, locus YLR357W, strain rsc2, stronger effect = lower value 0.989 | S. cerevisiae deletion strains, locus YLR370C, strain arc18, stronger effect = lower value 0.998 | S. cerevisiae deletion strains, locus YLR371W, strain rom2, stronger effect = lower value 0.985 | S. cerevisiae deletion strains, locus YLR384C, strain iki3, stronger effect = lower value 0.984 | S. cerevisiae deletion strains, locus YLR418C, strain cdc73, stronger effect = lower value 1.03 | S. cerevisiae deletion strains, locus YML016C, strain PPZ1, stronger effect = lower value 0.996 | S. cerevisiae deletion strains, locus YML032C, strain rad52, stronger effect = lower value 1.01 | S. cerevisiae deletion strains, locus YML120C, strain ndi1, stronger effect = lower value 0.99 | S. cerevisiae deletion strains, locus YML124C, strain tub3, stronger effect = lower value 1 | S. cerevisiae deletion strains, locus YMR058W, strain fet3, stronger effect = lower value 0.978 | S. cerevisiae deletion strains, locus YMR078C, strain ctf18, stronger effect = lower value 0.996 | S. cerevisiae deletion strains, locus YMR125W, strain sto1, stronger effect = lower value 0.98 | S. cerevisiae deletion strains, locus YMR129W, stronger effect = lower value 0.994 | S. cerevisiae deletion strains, locus YMR205C, strain PFK2, stronger effect = lower value 0.992 | S. cerevisiae deletion strains, locus YMR223W, strain ubp8, stronger effect = lower value 1.01 | S. cerevisiae deletion strains, locus YMR231W, strain pep5, stronger effect = lower value 0.978 | S. cerevisiae deletion strains, locus YMR263W, strain SAP30, stronger effect = lower value 1.02 | S. cerevisiae deletion strains, locus YMR307W, strain GAS1, stronger effect = lower value 1.03 | S. cerevisiae deletion strains, locus YNL067W, strain RPL9B, stronger effect = lower value 1.03 | S. cerevisiae deletion strains, locus YNL071W, strain lat1, stronger effect = lower value 0.992 | S. cerevisiae deletion strains, locus YNL128W, strain TEP1, stronger effect = lower value 0.988 | S. cerevisiae deletion strains, locus YNL153C, strain GIM3, stronger effect = lower value 1.02 | S. cerevisiae deletion strains, locus YNL183C, strain NPR1, stronger effect = lower value 0.941 | S. cerevisiae deletion strains, locus YNL209W, strain ssb2, stronger effect = lower value 0.987 | S. cerevisiae deletion strains, locus YNL233W, strain BNI4, stronger effect = lower value 1.02 | S. cerevisiae deletion strains, locus YNL248C, strain rpa49, stronger effect = lower value 0.981 | S. cerevisiae deletion strains, locus YNL250W, strain rad50, stronger effect = lower value 1.03 | S. cerevisiae deletion strains, locus YNL271C, strain bni1, stronger effect = lower value 1 | S. cerevisiae deletion strains, locus YNL298W, strain CLA4, stronger effect = lower value 1.02 | S. cerevisiae deletion strains, locus YNL307C, strain MCK1, stronger effect = lower value 1.02 | S. cerevisiae deletion strains, locus YNL322C, strain KRE1 (second series), stronger effect = lower value 0.994 | S. cerevisiae deletion strains, locus YNR049C, strain mso1, stronger effect = lower value 0.987 | S. cerevisiae deletion strains, locus YNR052C, strain pop2, stronger effect = lower value 1.02 | S. cerevisiae deletion strains, locus YOL012C, strain htz1 1 | S. cerevisiae deletion strains, locus YOL147C, strain pex11, stronger effect = lower value 1.01 | S. cerevisiae deletion strains, locus YOR001W, strain rrp6, stronger effect = lower value 0.986 | S. cerevisiae deletion strains, locus YOR061W, strain CKA2, stronger effect = lower value 0.991 | S. cerevisiae deletion strains, locus YOR069W, strain VPS5, stronger effect = lower value 1 | S. cerevisiae deletion strains, locus YOR070C, strain gyp1, stronger effect = lower value 1.01 | S. cerevisiae deletion strains, locus YOR080W, strain dia2, stronger effect = lower value 1 | S. cerevisiae deletion strains, locus YOR083W, strain WHI5, stronger effect = lower value 0.995 | S. cerevisiae deletion strains, locus YOR106W, strain vam3, stronger effect = lower value 1 | S. cerevisiae deletion strains, locus YOR136W, strain idh2, stronger effect = lower value 1.01 | S. cerevisiae deletion strains, locus YOR144C, strain elg1, stronger effect = lower value 1.01 | S. cerevisiae deletion strains, locus YOR184W, strain ser1, stronger effect = lower value 0.996 | S. cerevisiae deletion strains, locus YOR231W, strain MKK1, stronger effect = lower value 0.981 | S. cerevisiae deletion strains, locus YOR265W, strain rbl2, stronger effect = lower value 0.99 | S. cerevisiae deletion strains, locus YOR270C, strain vph1, stronger effect = lower value 0.943 | S. cerevisiae deletion strains, locus YOR290C, strain snf2, stronger effect = lower value 1 | S. cerevisiae deletion strains, locus YOR316C, strain cot1, stronger effect = lower value 1.02 | S. cerevisiae deletion strains, locus YPL051W, strain arl3, stronger effect = lower value 1.03 | S. cerevisiae deletion strains, locus YPL078C, strain atp4, stronger effect = lower value 0.989 | S. cerevisiae deletion strains, locus YPL106C, strain sse1, stronger effect = lower value 1 | S. cerevisiae deletion strains, locus YPL240C, strain hsp82, stronger effect = lower value 0.995 | S. cerevisiae deletion strains, locus YPL256C, strain CLN2, stronger effect = lower value 0.968 | S. cerevisiae deletion strains, locus YPR119W, strain clb2, stronger effect = lower value 1.01 | S. cerevisiae deletion strains, locus YPR141C, strain kar3, stronger effect = lower value 1 | S. cerevisiae deletion strains, locus YPR163C, strain tif3, stronger effect = lower value 1.01 | S. cerevisiae deletion strains, locus YPR167C, strain met16, stronger effect = lower value 1 | S. cerevisiae deletion strains, strain wtn01, stronger effect = lower value 0.984 | S. cerevisiae strains, strain wild type, stronger effect = lower value 0.991
